Screens as filed in PubChem BioAssay.
An excerpt weighted towards active compounds, which were near 1.7% of everything screened.
HTR5A ag ctr: counter-screen for OPRM1-OPRD1 agonists: human HTR5A agonism | P47898 | HTR5A agonist assay, luminescence, cell-based | activation, % at 9.3 µM | actives 0.61% (n = 340,000); in the data active = activation mostly above about 9.5%, no sharp cut-off; inactive = mostly below about 7.6%;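 also: 0% = cells with vehicle only and 100% = reference agonist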
OPRM1-OPRD1 inv: inverse agonists of human mu-delta opioid receptor heterodimerization | P35372+P41143 | cell-based MOR-DOR heterodimer luminescence, inverse agonism | inhibition, % at 9.3 µM | actives 0.21% (n = 340,000); in the data active = inhibition above about 22%, passing the limit was not always enough;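 also: 0% = cells with DMSO and 100% = wells without cells with DMSO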
OPRM1-OPRD1 ag: OPRM1-OPRD1 heterodimerization agonism | P35372+P41143 | cells, luminescence | activation, % at 9.3 µM | actives 0.3% (n = 340,000) | AID 504326;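 also: 0% = vehicle-treated cells and 100% = reference agonist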
V-ATPase pHluor: regulators of yeast V-ATPase proton transport | S. cerevisiae, pHLuorin cytosolic pH fluorescence | actives 0.37% (n = 350,000) | response, % at 10 µM | AID 504577; in the data active = response mostly above about 7.3%, no sharp cut-off; inactive = mostly below about 5.4%; also: actives read high
HTR5A inv ctr: HTR5A inverse agonism, opioid heterodimer counter-screen; P47898; HTR5A cell line, luminescence; inhibition, % at 9.3 µM; actives 0.083% (n = 340,000); AID 504634; in the data active = inhibition mostly above about 23%, no sharp cut-off; inactive = mostly below about 18%;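 also: 0% = cells with DMSO and 100% = no-cell wells with DMSO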
beta cell repl: induces beta-cell replication in MIN6 cells. actives 0.29% (n = 330,000). proliferation, % at 10 µM. MIN6 cells proliferation, ATPlite luminescence, 48 h; cells starved in 0.2% serum; 100% = growth in 10% serum;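 active = compounds whose signal lies at least 3.5 SD above the mean of all wells on their plate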;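 also: 0% = DMSO-treated cells in low-serum medium and 100% = 10% serum control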
OPRM1-D1 ag cf: confirmation of human OPRM1-OPRD1 heterodimerization agonists | shares compounds with OPRM1-OPRD1 ag | actives 45% (n = 830) | cells, MOR-DOR heterodimerization, luminescence complementation | activation, % at 9.3 µM | AID 504904;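 also: 0% = vehicle-treated cells and 100% = reference agonist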
HTR5A ag ctr2: counter-screen for OPRM1-OPRD1 agonists: human HTR5A agonism; AID 504905; actives 8% (n = 830); activation, % at 9.3 µM; HTR5A agonist counterscreen, cell luminescence; shares compounds with OPRM1-OPRD1 ag; in the data active = activation above about 17%;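 also: 0% = vehicle-treated cells and 100% = reference agonist response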
* = called active by the depositor; i = inactive; nt = no result given. Rule as the data show it, unless noted: active = activation above about 18%; inactive = the rest.

SMILES	HTR5A ag ctr	OPRM1-OPRD1 inv	OPRM1-OPRD1 ag	V-ATPase pHluor	HTR5A inv ctr	beta cell repl	OPRM1-D1 ag cf	HTR5A ag ctr2
CC(C)CC(/C(O)=C(\C#N)c1nc2ccccc2[nH]1)N1C(=O)c2ccccc2C1=O (stereo not drawn)	1.6	-141.0	30.9*	-2.1	-12.4	0.4	30.3*	4.5
O=C(Nc1ccc(C(F)(F)F)cc1[N+](=O)[O-])O[C@H]1[C@H](Cc2ccccc2)NS(=O)(=O)[C@H]2C[C@@H]3C=C[C@]12O3	-1.1	-106.7	18.5*	-0.5	-6.9	-5.3	12.2	2.1
CC(C)C1CC(CCNCc2ccc(N(C)C)cc2)(c2ccccc2)CCO1 (stereo not drawn)	6.7	-113.2	21.1*	5.2	-19.6	-3.6	25.0*	-1.4
COc1ccc(C2/C=C\CN(C(=O)Nc3ccc(C(F)(F)F)cc3)CC(=O)N2Cc2ccc(F)cc2)cc1 (stereo not drawn)	19.7*	-318.1	58.1*	7.4	-49.9	-7.7	0.3	-2.6
Cc1nn(C)cc1C(C)NC(=O)c1cc(COc2cccc3cnccc23)on1 (stereo not drawn)	2.3	1.1	-0.2	-0.6	-12.9	-0.8	nt	nt
CCOC(=O)c1cc(NC(=O)c2cc(C)on2)cc(C(=O)OCC)c1	7.6	-118.8	21.9*	0.8	-8.2	3.4	3.3	3.1
O=C1[C@H]2[C@@H](c3ccc(Cl)cc3)N3C(=O)N(c4cccc(F)c4)C(=O)[C@@]3(Cc3ccc(Cl)cc3)[C@H]2C(=O)N1C1CCCCC1	0.7	14.1	-2.6	4.4	11.3	-7.0	nt	nt
CC(C)CNC(=O)COC(=O)CCC(=O)c1ccc(F)cc1	0.0	8.8	-1.8	-0.4	-9.8	-3.9	nt	nt
COc1ccc(CNC(=O)CCCNC(=O)c2ccc(Cl)cc2)cc1OC	4.2	4.6	-1.0	-0.8	-15.6	-0.4	nt	nt
CN(CC(=O)NC1CCCCCC1)S(=O)(=O)c1ccc(F)cc1	2.6	12.9	-2.5	-1.8	23.2	-3.1	nt	nt
Cc1cccc(NC(=O)COC(=O)COc2ccc3c(c2)CCC3)c1	0.7	-11.2	3.0	-7.2	2.7	4.3	nt	nt
COc1ccc(N2CCN(CCNC(=O)Nc3ccc(C)c(Cl)c3)CC2)cc1	1.4	-6.8	1.5	-3.1	-5.0	-3.1	nt	nt
Cc1ccc(C)c(N2CCN(S(=O)(=O)c3ccc(-c4ccc(=O)[nH]n4)o3)CC2)c1	5.3	-107.6	20.1*	-1.8	-0.6	3.6	15.6	3.0
COc1ccc(NC(=O)COC(=O)c2cc(OC)c(OC)cc2NC(=O)c2ccco2)cc1OC	-2.3	-114.8	22.8*	-2.0	9.6	1.4	11.9	4.7
O=C(C=P(c1ccccc1)(c1ccccc1)c1ccccc1)c1ccccc1-c1ccccc1C(=O)C=P(c1ccccc1)(c1ccccc1)c1ccccc1	2.2	-242.0	55.3*	-2.2	-8.3	nt	54.4*	-6.6
COc1ccc(/C=C/C(=O)Nc2ccccc2C(=O)NCC(c2ccc(OC)cc2)N(C)C)cc1 (stereo not drawn)	5.5	-117.1	22.0*	-1.2	-14.8	0.0	-0.8	-1.2
O=C(c1cnccn1)N(Cc1cccs1)C1(C(=O)NC2CCCCC2)CCCCC1	-1.4	-21.3	3.9	-2.2	-9.7	2.5	nt	nt
CN(C)S(=O)(=O)c1cccc(NC(=O)c2ccc3nccnc3c2)c1	3.0	-10.5	2.0	1.2	3.9	-0.2	nt	nt
CN(C)CCCN(C(=O)c1ccc(Br)s1)c1nc2cc3c(cc2s1)OCCO3	0.7	-183.4	35.3*	-0.9	-1.6	-7.1	92.5*	0.1
CC1(C)C2CCC1(C)C(SC(=N)N)C2 (stereo not drawn)	-3.2	14.9	-3.1	2.6	12.5	nt	nt	nt
CC(C)(CNC(=O)CCC1CCCC1)CNC(=O)CCC1CCCC1	-4.9	-7.0	1.7	3.3	12.5	2.9	nt	nt
CCOc1ccc(C(=O)C(CCC(CN(C)C)C(=O)c2ccc(OCC)cc2)CN(C)C)cc1 (stereo not drawn)	14.4*	-134.8	28.9*	9.6*	-60.0	nt	-4.2	-8.9
COC1=CC(=O)c2c(ccc3ncnc(N)c23)C1=O	3.2	-180.0	41.1*	-0.1	-12.3	nt	0.8	1.1
